Source: PubChem BioAssay (several laboratories)
Cl transport mod = KCC2 (human) Cl- transport modulation | Q9H2X9 | B-score of Tl+ flux slope (higher = more flux/activation; lower = inhibition) at 10 µM | KCC2 cells, thallium flux FluoZin-2 fluorescence | AID 1456 | 190,000 compounds, 2.2% hits;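 active means thallium flux slope and its plate-corrected score both differing from the plate sample mean at a set confidence after two filtering rounds, in either direction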;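 further: slope of fluorescence scaled to starting intensity during 10 to 20 s after thallium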
Efflux pump mplx = blocks antifungal efflux pumps in multiplex yeast assay; S. cerevisiae Candida pump triplex, Nile Red efflux; inhibition, % at 10 µM; 330,000 compounds, 0.44% hits; AID 485275;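 active means plate passing quality check with inhibition over a set limit, or well fluorescence over plate mean plus 4 SD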;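 further: Nile Red retained in pooled yeast measured as flow cytometry median fluorescence; higher means more Nile Red kept so more efflux inhibition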
H9c2 protect = modulators protecting cardiomyocytes from myocardial damage | protection from H2O2 cell death, % at 20 µM | 360,000 compounds, 0.63% hits | H9c2 cardiomyocytes, H2O2 injury protection, ATPLite, 2 h;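 active means compounds giving at least 50% protection of heart cells from peroxide-induced death in the single-dose screen, raw or plate-pattern-corrected value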
Calb FLC = C. albicans growth modulation with fluconazole; AID 1979; growth inhibition, % (test concentration not listed); C. albicans CaCi-2 (fluconazole-resistant clinical isolate) + fluconazole, Alamar Blue growth, 48 h; 300,000 compounds, 0.57% hits;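 active means growth inhibition above about 58% in most replicates, limit read from the data, passing the limit was not always enough; inconclusive means exactly half the replicates above a set limit; inactive means most replicates below a set limit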;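 further: all wells also contain fluconazole at 8 µg/ml as a sub-toxic cotreatment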
PHOSPHO1 block = inhibitors of human PHOSPHO1 phosphatase; Q8TCT1; recombinant PHOSPHO1, absorbance phosphatase assay; inhibition, % at 13.3 µM; 290,000 compounds, 1.1% hits; in the data active means inhibition above about 60%
Target sequence (Q8TCT1 whole entry, looked up): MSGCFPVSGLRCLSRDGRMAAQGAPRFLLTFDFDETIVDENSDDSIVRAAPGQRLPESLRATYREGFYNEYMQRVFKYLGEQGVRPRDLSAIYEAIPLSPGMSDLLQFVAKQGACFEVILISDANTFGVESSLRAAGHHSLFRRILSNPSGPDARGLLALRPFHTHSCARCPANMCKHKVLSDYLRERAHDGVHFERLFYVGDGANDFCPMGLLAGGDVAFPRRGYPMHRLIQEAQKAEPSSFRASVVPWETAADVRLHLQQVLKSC
Large screens that a line does not name were inactive. Sampled rows, rich in hits. Any-hit rate of the full collection: about 3.3%.

CCCOc1cccc(C(=O)Nc2ccc3c(c2)OCCO3)c1	none (no result: Cl transport mod)
CCOC(=O)c1c(C)[nH]c(C)c1S(=O)(=O)NC(CC)CN1CCOCC1 (configuration not stated)	PHOSPHO1 block 64.9 (no result: Cl transport mod)
COc1cccc(F)c1C(C[N+](=O)[O-])c1c(N)n(C)c(=O)n(C)c1=O (configuration not stated)	Calb FLC 101.3
CCCCCc1cc(=O)[nH]c(=S)[nH]1	none
O=C(Nc1ccc(Br)c2ccccc12)c1ccc2ccccc2c1O	none
O=C(NC(=S)Nc1ccc(Cl)cn1)c1cccs1	Cl transport mod 21
COc1ccc2c(c1)c(C(=O)CN1CCOCC1)c(C)n2C	none (no result: Cl transport mod)
Cc1ccc(C(=O)C2CCN(CC(=O)NC3CCCC3)CC2)cc1	none (no result: Cl transport mod)
O=C(COc1ccc(F)cc1Br)N1CCN(S(=O)(=O)/C=C/c2ccccc2)CC1	PHOSPHO1 block 61.5
Cc1cccn2c(=O)c3cc(C#N)c(=NC(=O)c4cccs4)n(CCCOC(C)C)c3nc12	H9c2 protect 57.3
O=C(CSC1=NS(=O)(=O)c2ccccc21)Nc1ccccc1	PHOSPHO1 block 88
Cc1nc2sc(C(c3ccco3)N3CCN(c4ccccc4F)CC3)c(O)n2n1 (configuration not stated)	PHOSPHO1 block 93.7
Cc1cc(NCCOCCO)n2c(nc3ccccc32)c1C#N	none (no result: Cl transport mod)
O=C(COc1ccc(C(=S)N2CCCC2)cc1)Nc1ccccc1C(F)(F)F	none (no result: Cl transport mod)
O=C(CCC(=O)c1cccs1)Nc1ncccc1O	none (no result: Cl transport mod, PHOSPHO1 block)
CC(=O)Nc1ccc(SCC(=O)NC(=O)c2ccc(S(=O)(=O)N(C)C)cc2)cc1	none (no result: Cl transport mod, Calb FLC, PHOSPHO1 block)
COc1ccc(C(=S)N2CCN(c3ccccc3Cl)CC2)cc1OC	none
CCc1ccc(NC(=O)Nc2cccs2)cc1	PHOSPHO1 block 73.7
CCc1ccc(OCC(=O)NNC(=O)c2cc3ccccc3o2)cc1	none
Cc1ccccc1OCC(=O)Nc1cccc(NC(=O)c2ccco2)c1	none (no result: Cl transport mod)
CCOC(=O)Cc1csc(NC(=O)CSc2nnc(-c3ccc(NS(=O)(=O)CC)cc3)o2)n1	Calb FLC 85.0 (no result: PHOSPHO1 block)
CCCc1c(C)nn(-c2ncccc2[N+](=O)[O-])c1C	PHOSPHO1 block 60.0
CCCCN(C(=O)c1cc(S(=O)(=O)N2CCCCCC2)ccc1OC)c1c(N)n(CCC)c(=O)[nH]c1=O	none (no result: Cl transport mod, PHOSPHO1 block)
CCCCCCC(=O)Nc1nc(C)c(-c2csc(Nc3cc(OC)ccc3OC)n2)s1	PHOSPHO1 block 76.8
N#C/C(=C\c1ccc(N2CCOCC2)cc1)c1ccccc1	Calb FLC 87.4
CCC(=O)NC(=S)NNC(=O)c1ccccc1[N+](=O)[O-]	PHOSPHO1 block 65
COc1cc(C(=O)NNC(=S)NC(=O)/C=C/c2ccccc2)cc(OC)c1OC	PHOSPHO1 block 87.3
Cc1ccc(S(=O)(=O)Nc2ccc(O)c3ncccc23)cc1	H9c2 protect 51.5, Calb FLC 99.4
O=[N+]([O-])c1cc(Br)c2nsnc2c1N1CCOCC1	none (no result: Cl transport mod)
CC(C)CC(=O)Nc1ccccc1-c1nnn(CC(=O)N2CCc3ccccc3C2)n1	Cl transport mod -3.8
Cc1ccc(-n2c(-c3c(-c4ccccc4)noc3C)n[nH]c2=S)cc1	PHOSPHO1 block 85.1 (no result: Cl transport mod)
CN(CC(=O)Nc1ccccc1Cl)C(=O)COC(=O)c1cc(S(=O)(=O)N(C)C)ccc1N1CCCC1	none (no result: Cl transport mod, PHOSPHO1 block)
COc1ccc(OCC(O)Cn2c(Nc3cccc(C)c3)nc3c2c(=O)n(C)c(=O)n3C)cc1 (configuration not stated)	H9c2 protect 64.1
Cc1nn(-c2ccccc2)c(Cl)c1C(=O)NNC(=O)c1ccncc1	none (no result: Cl transport mod, Calb FLC, PHOSPHO1 block)
O=C(c1ccco1)N1CCN(C(=O)c2ccc(COc3ccc4c(c3)CCC4)o2)CC1	none
C[N+]1(CC(=O)OCCCC2CCCCC2)CCCC1	none
CC(=O)NCCNC(=O)c1ccc(NC2=NC3CS(=O)(=O)CC3S2)cc1 (configuration not stated)	none
O=C(NNC1=C(C(=O)C(F)(F)F)CCC1)c1ccc(Cl)cc1	Calb FLC 108.8
COc1ccc(-c2noc(CN(C)S(=O)(=O)c3ccccc3)n2)cc1OC	H9c2 protect 55.2 (no result: PHOSPHO1 block)
O=C(CNC(=O)c1ccc2c(c1)OCCO2)N/N=C/c1ccc(O)cc1O	H9c2 protect 72
C[C@@H]1CN[C@@H](CCO)/C1=C\c1ccccc1	none (no result: Cl transport mod, Efflux pump mplx, Calb FLC, PHOSPHO1 block)
